In assay [1] the target is human Serotonin, 5-Hydroxytryptamine Receptor 2A (5HT2A), HTR2A (gene 3356) (UniProt P28223). In words: NVS_GPCR_h5HT2A: NovaScreen (NVS) G Protein-Coupled Receptor Assay for human Serotonin, 5-Hydroxytryptamine Receptor 2A (5HT2A) (AID 2283249). In a few lines: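 Human cortex membranes, cell-free radioligand binding; filter-based scintillation read 1.5 h after dosing. Duplicate screen at 25 uM first; displacement of specific binding (loss of signal) versus DMSO.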

In assay [2] the test system is guinea pig Muscarinic, Peripheral (Mperiperal) Receptor, Non-selective Binding, gene 100379235. The experiment in a line: NVS_GPCR_gMPeripheral_NonSelective: NovaScreen (NVS) G Protein-Coupled Receptor Assay for guinea pig Muscarinic, Peripheral (Mperiperal) Receptor, Non-selective Binding (AID 2283250). An outline of the steps: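 Guinea pig bladder membranes, radioligand binding read 1 h after dosing by filter scintillation counting; loss of signal vs DMSO. Primary duplicate screen at 25 uM, then concentration-response up to 50 uM.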

Assay [3] concerns the target human Serotonin, 5-Hydroxytryptamine Receptor 7 (5HT7), HTR7 (gene 3363) (UniProt P34969). In words: NVS_GPCR_h5HT7: NovaScreen (NVS) G Protein-Coupled Receptor Assay for human Serotonin, 5-Hydroxytryptamine Receptor 7 (5HT7) (AID 2283255).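 Also: hits reduce specific radioligand binding relative to DMSO.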 In a few lines: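 Radioligand displacement on membranes from CHO cells expressing human 5HT7, 1 h incubation, filter-based scintillation counting. Primary screen used a single 25 uM concentration in duplicate; actives were followed up in concentration series.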

In assay [4] the target is human Adrenergic, Beta 3 Receptor (Adrb3), ADRB3 (gene 155) (UniProt P13945). In words: NVS_GPCR_hAdrb3: NovaScreen (NVS) G Protein-Coupled Receptor Assay for human Adrenergic, Beta 3 Receptor (Adrb3) (AID 2283262). An outline of the steps: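 Membranes from SK-N-MC cells pretreated with isoproterenol and 8-bromo-cAMP were used in a radioligand competitive displacement binding assay. Binding was read by filter-based scintillation counting 1 hour after dosing. Primary screening was in duplicate at 25 uM, with concentration series in follow-up.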
human Adrenergic, Beta 3 Receptor (Adrb3), ADRB3 (gene 155), sequence (P13945 whole entry, looked up): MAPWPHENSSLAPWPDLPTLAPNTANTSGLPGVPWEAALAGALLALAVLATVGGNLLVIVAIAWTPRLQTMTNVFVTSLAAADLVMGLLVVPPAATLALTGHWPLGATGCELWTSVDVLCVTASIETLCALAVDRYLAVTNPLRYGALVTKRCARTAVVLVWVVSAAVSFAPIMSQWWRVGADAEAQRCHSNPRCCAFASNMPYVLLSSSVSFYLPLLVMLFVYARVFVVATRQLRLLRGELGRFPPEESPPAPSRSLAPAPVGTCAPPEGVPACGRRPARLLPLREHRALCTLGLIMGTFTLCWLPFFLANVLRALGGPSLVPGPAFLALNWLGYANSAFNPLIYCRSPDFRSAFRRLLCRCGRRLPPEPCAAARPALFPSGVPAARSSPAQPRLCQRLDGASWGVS

Assay [5] deals with human Histamine 1 Receptor (H1), HRH1 (gene 3269) (UniProt P35367). In words: NVS_GPCR_hH1: NovaScreen (NVS) G Protein-Coupled Receptor Assay for human Histamine 1 Receptor (H1) (AID 2283268). An outline of the steps: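 Cell-free radioligand displacement at human H1 receptor, 1 h, filter scintillation counting; primary screen 25 uM in duplicate, hits in concentration series; loss of binding fitted vs DMSO.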
human Histamine 1 Receptor (H1), HRH1 (gene 3269), sequence (P35367 whole entry, looked up): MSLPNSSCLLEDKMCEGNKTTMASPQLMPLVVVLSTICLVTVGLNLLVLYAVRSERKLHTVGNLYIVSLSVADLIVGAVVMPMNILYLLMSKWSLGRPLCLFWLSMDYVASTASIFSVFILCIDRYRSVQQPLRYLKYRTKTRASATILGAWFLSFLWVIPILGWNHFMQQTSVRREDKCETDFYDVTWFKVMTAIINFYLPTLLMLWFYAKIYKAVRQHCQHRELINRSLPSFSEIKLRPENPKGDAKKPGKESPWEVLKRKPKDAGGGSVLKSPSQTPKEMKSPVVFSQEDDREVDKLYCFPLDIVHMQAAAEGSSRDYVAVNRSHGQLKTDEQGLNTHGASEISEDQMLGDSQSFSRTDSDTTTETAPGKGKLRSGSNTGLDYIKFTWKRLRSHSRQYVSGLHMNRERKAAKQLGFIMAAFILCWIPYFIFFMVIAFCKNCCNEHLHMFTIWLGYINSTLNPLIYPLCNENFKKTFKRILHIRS

Assay [6] addresses D(1A) dopamine receptor (Homo sapiens) (UniProt P21728). In words: NVS_GPCR_hDRD1: NovaScreen (NVS) G Protein-Coupled Receptor Assay for human Dopamine Receptor D1 (DRD1) (AID 2283269). In a few lines: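 HEK293-derived receptor preparation; radioligand competitive displacement; 1 h; filtration + scintillation counting. DMSO = negative control/baseline. Primary: 25 uM, duplicate; secondary: concentration–response for actives.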

The target of assay [7] is Muscarinic acetylcholine receptor M1 (Homo sapiens) (UniProt P11229). The experiment in a line: NVS_GPCR_hM1: NovaScreen (NVS) G Protein-Coupled Receptor Assay for human Muscarinic, M1 Receptor (AID 2283270). An outline of the steps: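 Cell-free radioligand displacement using membrane protein extracted from CHO cells, read by filter-based scintillation counting 1 h after dosing. Loss of bound signal fitted versus DMSO; primary screen single concentration 25 uM in duplicate, actives followed by concentration series.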
Muscarinic acetylcholine receptor M1 (Homo sapiens), sequence (P11229 whole entry, looked up): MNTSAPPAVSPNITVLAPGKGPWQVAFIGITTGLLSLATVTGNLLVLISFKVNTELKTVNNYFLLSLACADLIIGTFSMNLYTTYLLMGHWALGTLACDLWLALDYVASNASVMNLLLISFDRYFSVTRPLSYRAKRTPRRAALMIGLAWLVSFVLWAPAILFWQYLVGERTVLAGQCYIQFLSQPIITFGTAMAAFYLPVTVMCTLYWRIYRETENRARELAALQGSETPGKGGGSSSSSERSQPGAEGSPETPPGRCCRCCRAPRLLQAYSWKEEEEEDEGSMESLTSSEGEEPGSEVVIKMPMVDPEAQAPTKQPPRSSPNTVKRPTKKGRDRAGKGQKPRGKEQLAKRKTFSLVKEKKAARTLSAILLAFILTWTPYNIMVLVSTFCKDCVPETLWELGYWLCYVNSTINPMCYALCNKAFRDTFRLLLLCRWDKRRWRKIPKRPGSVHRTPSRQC

Assay [8] has as its target guinea pig Opioid, Kappa 1 Receptor (OpiateK), OPRK1 (gene 100135587) (UniProt P41144). The experiment in a line: NVS_GPCR_gOpiateK: NovaScreen (NVS) G Protein-Coupled Receptor Assay for guinea pig Opioid, Kappa 1 Receptor (OpiateK) (AID 2283252).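 Also: radioligand displacement from kappa opioid receptor in guinea pig cerebellar membranes; active means reduced radioligand binding relative to DMSO.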 In a few lines:
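Signal is scintillation counts of filter-trapped radioligand bound to guinea pig cerebellar membrane receptor, measured 2 hours post-dosing. Activity is loss of binding versus DMSO, first at 25 uM in duplicate, then as concentration series for actives.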

Assay [9] addresses human Adrenergic, Alpha 2A Receptor (Adra2A), ADRA2A (gene 150) (UniProt P08913). The experiment in a line: NVS_GPCR_hAdra2A: NovaScreen (NVS) G Protein-Coupled Receptor Assay for human Adrenergic, Alpha 2A Receptor (Adra2A) (AID 2283257). In a few lines:
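Radioligand filter-binding was run on HT29-derived membranes, cell-free, read by scintillation counting 1 h after dosing. Primary screening was in duplicate at 25 uM, with concentration series in follow-up. Loss of signal versus DMSO indicates displacement.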

Assay [10] addresses human Leukotriene B4 Receptor 1 (LTB4-BLT1), LTB4R (gene 1241) (UniProt Q15722). In words: NVS_GPCR_hLTB4_BLT1: NovaScreen (NVS) G Protein-Coupled Receptor Assay for human Leukotriene B4 Receptor 1 (LTB4-BLT1) (AID 2283271). In a few lines:
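Radioligand displacement binding on receptor extracted from human neutrophils, cell-free, 1 h after dosing; filter-based scintillation counting. Primary screen in duplicate at 25 uM, actives retested in concentration-response up to 50 uM; loss of signal versus DMSO.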

Assay [11] has as its target guinea pig Leukotriene D4 Receptor (LTD4), CYSLTR1 (gene 100135514) (UniProt Q2NNR5). In words: NVS_GPCR_gLTD4: NovaScreen (NVS) G Protein-Coupled Receptor Assay for guinea pig Leukotriene D4 Receptor (LTD4) (AID 2283248). An outline of the steps:
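Radioligand displacement on guinea pig lung membranes, 1 h incubation, filtration and scintillation counting; DMSO as negative control. Duplicate 25 uM primary screen, then singleton concentration-response up to 50 uM.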

Assay [12] has as its target human Serotonin, 5-Hydroxytryptamine Receptor 6 (5HT6), HTR6 (gene 3362) (UniProt P50406). In words: NVS_GPCR_h5HT6: NovaScreen (NVS) G Protein-Coupled Receptor Assay for human Serotonin, 5-Hydroxytryptamine Receptor 6 (5HT6) (AID 2283253). An outline of the steps:
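Radioligand binding to 5HT6 in HEK293-derived membranes, cell-free, 1 h after dosing; bound ligand measured by filter-based scintillation counting. Primary screen in duplicate at 25 uM; actives retested in concentration series.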

The target in assay [13] is human Adenosine A1 Receptor (AdoRA1), ADORA1 (gene 134) (UniProt P30542). In words: NVS_GPCR_hAdoRA1: NovaScreen (NVS) G Protein-Coupled Receptor Assay for human Adenosine A1 Receptor (AdoRA1) (AID 2283254). An outline of the steps:
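Hum. cortical membranes + radioligand, cmpd 1 h; filtration, scintillation count. Readout = decrease vs DMSO. Primary 25 uM dup; hits → conc. series.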

Assay [14] has as its target Type-1 angiotensin II receptor (Homo sapiens) (UniProt P30556). In words: NVS_GPCR_hAT1: NovaScreen (NVS) G Protein-Coupled Receptor Assay for human Angiotensin II receptor type 1 (AT1) (AID 2283263). An outline of the steps:
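Membranes from KAN-TS cells; radioligand competitive displacement, 3 h, filtration and scintillation counting. Single-point duplicate screen at 25 uM, then concentration-response up to 50 uM for hits; loss of signal fitted versus DMSO.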

For assay [15], the target named is human Endothelin Receptor Type B (ETB), EDNRB (gene 1910) (UniProt P24530). In words: NVS_GPCR_hETB: NovaScreen (NVS) G Protein-Coupled Receptor Assay for human Endothelin Receptor Type B (ETB) (AID 2283267). In a few lines: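 Human astrocytoma cell membranes; radioligand competitive binding read by filter scintillation counting 4 hours after dosing. Single-concentration duplicate screen at 25 uM, then singleton concentration-response up to 50 uM; loss of signal versus DMSO.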

The target in assay [16] is human Adrenergic, Beta 1 Receptor (Adrb1), ADRB1 (gene 153) (UniProt P08588). In words: NVS_GPCR_hAdrb1: NovaScreen (NVS) G Protein-Coupled Receptor Assay for human Adrenergic, Beta 1 Receptor (Adrb1) (AID 2283258). In a few lines: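 Cell-free radioligand displacement on receptor from human neuroepithelioma cells; 2 h after dosing, filter-based scintillation counting. Primary screen in duplicate at 25 uM, actives retested in concentration series; loss of signal vs DMSO baseline.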

In general, AC50 refers to the concentration at which the activity in the assay is half-maximal.

Results filed as inconclusive are left out. The source made the active and inactive calls. The calls were made as follows: active = hit-call score of the fitted dose curve at least 0.9, where 1 is the maximum; inconclusive = response in the unintended direction; inactive = score below 0.9.

guinea pig Leukotriene D4 Receptor (LTD4), CYSLTR1 (gene 100135514), sequence (Q2NNR5 whole entry, looked up): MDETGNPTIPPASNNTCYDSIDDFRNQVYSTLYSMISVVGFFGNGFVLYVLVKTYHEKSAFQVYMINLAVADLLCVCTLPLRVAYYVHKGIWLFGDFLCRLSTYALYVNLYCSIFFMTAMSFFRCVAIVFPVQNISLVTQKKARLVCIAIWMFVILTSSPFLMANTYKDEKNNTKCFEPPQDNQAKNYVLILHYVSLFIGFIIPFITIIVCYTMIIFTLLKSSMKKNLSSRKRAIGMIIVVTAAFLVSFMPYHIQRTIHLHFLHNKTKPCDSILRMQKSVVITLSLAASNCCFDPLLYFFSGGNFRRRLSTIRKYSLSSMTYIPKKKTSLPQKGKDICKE
human Serotonin, 5-Hydroxytryptamine Receptor 7 (5HT7), HTR7 (gene 3363), sequence (P34969 whole entry, looked up): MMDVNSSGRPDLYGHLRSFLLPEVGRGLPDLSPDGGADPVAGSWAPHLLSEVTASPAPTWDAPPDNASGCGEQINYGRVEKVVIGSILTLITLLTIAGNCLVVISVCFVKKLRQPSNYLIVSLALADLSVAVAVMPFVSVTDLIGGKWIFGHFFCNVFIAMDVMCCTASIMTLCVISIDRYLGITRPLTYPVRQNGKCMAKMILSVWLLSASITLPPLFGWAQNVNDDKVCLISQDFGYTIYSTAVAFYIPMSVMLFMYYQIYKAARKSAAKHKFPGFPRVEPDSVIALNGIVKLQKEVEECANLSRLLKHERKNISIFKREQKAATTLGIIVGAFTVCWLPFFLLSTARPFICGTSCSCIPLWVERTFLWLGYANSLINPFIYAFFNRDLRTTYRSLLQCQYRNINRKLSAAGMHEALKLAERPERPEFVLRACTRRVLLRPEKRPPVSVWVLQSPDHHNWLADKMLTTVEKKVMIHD
human Leukotriene B4 Receptor 1 (LTB4-BLT1), LTB4R (gene 1241), sequence (Q15722 whole entry, looked up): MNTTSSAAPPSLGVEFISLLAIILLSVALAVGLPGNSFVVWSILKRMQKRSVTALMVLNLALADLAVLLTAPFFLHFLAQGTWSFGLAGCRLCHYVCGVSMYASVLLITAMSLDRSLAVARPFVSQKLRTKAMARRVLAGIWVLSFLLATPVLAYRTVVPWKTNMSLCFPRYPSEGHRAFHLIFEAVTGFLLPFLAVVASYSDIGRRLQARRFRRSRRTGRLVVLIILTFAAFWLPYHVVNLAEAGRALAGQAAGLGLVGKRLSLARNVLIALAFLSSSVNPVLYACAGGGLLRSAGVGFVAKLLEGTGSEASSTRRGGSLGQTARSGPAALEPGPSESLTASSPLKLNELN
guinea pig Opioid, Kappa 1 Receptor (OpiateK), OPRK1 (gene 100135587), sequence (P41144 whole entry, looked up): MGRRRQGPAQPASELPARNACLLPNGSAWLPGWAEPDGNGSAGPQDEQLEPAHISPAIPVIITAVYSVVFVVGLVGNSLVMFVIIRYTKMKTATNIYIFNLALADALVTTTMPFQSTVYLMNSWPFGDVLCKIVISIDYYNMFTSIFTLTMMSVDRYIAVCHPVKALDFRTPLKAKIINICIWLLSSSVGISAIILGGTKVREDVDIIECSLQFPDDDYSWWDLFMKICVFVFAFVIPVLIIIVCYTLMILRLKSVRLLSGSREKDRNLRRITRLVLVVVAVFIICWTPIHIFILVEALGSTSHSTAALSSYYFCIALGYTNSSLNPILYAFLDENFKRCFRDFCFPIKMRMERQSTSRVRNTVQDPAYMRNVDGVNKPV
human Serotonin, 5-Hydroxytryptamine Receptor 2A (5HT2A), HTR2A (gene 3356), sequence (P28223 whole entry, looked up): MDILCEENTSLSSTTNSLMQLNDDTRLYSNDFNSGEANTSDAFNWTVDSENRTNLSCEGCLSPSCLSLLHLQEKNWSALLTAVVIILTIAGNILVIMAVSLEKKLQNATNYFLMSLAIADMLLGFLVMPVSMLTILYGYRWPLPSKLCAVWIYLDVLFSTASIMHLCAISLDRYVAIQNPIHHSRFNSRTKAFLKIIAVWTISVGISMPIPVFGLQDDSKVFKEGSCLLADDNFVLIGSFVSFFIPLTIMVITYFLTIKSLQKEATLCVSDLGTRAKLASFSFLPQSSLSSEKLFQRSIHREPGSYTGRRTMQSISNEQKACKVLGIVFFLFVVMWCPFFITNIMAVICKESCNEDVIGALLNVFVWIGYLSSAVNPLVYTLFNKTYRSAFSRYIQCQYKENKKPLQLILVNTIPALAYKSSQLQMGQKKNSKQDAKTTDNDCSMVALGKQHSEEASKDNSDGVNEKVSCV
Type-1 angiotensin II receptor (Homo sapiens), sequence (P30556 whole entry, looked up): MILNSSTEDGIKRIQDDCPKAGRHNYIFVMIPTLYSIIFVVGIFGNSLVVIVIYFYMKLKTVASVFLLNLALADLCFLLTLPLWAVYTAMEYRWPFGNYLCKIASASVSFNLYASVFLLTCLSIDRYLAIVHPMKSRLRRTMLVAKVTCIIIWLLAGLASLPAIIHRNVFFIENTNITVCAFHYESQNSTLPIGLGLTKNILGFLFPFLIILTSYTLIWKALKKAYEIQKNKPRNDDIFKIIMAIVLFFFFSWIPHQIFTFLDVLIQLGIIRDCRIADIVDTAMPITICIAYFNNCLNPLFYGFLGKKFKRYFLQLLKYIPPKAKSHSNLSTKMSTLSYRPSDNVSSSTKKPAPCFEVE
D(1A) dopamine receptor (Homo sapiens), sequence (P21728 whole entry, looked up): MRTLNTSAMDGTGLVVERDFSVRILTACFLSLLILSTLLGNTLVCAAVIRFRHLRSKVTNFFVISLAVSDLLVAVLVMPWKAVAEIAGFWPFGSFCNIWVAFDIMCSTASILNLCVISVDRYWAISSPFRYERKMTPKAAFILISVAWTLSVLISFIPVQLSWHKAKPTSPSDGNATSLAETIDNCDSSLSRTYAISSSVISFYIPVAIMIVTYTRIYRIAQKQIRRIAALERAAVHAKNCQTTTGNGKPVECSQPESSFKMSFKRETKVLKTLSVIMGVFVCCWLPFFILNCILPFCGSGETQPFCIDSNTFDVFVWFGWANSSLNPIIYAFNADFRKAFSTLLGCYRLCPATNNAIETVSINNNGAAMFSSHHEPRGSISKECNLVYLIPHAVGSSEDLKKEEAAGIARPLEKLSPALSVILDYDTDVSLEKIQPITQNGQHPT
human Adrenergic, Alpha 2A Receptor (Adra2A), ADRA2A (gene 150), sequence (P08913 whole entry, looked up): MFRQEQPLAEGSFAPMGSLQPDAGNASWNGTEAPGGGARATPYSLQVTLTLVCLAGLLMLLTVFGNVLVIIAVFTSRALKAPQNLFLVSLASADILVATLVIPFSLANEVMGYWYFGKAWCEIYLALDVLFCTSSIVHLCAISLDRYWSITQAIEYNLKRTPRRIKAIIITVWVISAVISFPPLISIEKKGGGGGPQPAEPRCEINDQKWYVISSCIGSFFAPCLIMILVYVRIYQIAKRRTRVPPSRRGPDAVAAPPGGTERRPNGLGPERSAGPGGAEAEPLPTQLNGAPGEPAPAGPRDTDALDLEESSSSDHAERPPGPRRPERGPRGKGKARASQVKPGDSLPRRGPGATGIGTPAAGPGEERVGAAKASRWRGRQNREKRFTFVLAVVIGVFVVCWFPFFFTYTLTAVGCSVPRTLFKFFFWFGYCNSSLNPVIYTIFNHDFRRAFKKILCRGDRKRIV

On to `CCCCCCCCCCCC[N+](C)(C)C`, for which the AC50 was 4.04 µM (active) in [1]; 4.49 µM (active) in assay [2]; 17.3 µM (active) in [3]; 25 µM (active) in assay [4]; 15.7 µM (active) in [5]; 16.1 µM (active) in assay [6]. The AC50 in assay [7] was 4.64 µM (active).

As for `COc1ccc2cc(S(=O)(=O)N[C@H](CC(=O)N[C@H](Cc3ccc(CN4[C@H](C)CCC[C@@H]4C)cc3)C(=O)N(C)C(C)C)c3ccc4c(c3)OCO4)ccc2c1`, the AC50 is 7.94 µM (active) in assay [1]; 5.48 µM (active) in assay [2]; 0.548 µM (active) in assay [8]; 18.8 µM (active) in assay [9]; 17.8 µM (active) in assay [5]; 30.2 µM (active) in assay [6]. The AC50 in assay [7] was 3.51 µM (active); in assay [10] it was 11.6 µM (active). Besides, the result in [3] was inactive.

For `CC[C@H](NC(=O)c1cc(F)ccc1NS(=O)(=O)c1cccc2cccnc12)c1ccccc1`, in assay [11], the compound was classed as inactive. Besides, in assay [12], the AC50 was 1.31 µM (active).

`Cc1cc2c(cc1C(F)(F)F)N(C(=O)Nc1ccc(Oc3cccnc3C)nc1)CC2`: the result in assay [2] and in [3] was inactive. The AC50 in assay [12] was 2.91 µM (active).

As to `O=C1c2ccccc2C(=O)N1CCc1noc(-c2ccc(CN3CCCCCC3)s2)n1`, the half-maximal activity concentration (AC50) was 2.4 µM (active) in [1]; 4.5 µM (active) in [2]; 8.12 µM (active) in assay [3]; 0.861 µM (active) in assay [9]; 14.8 µM (active) in assay [14]; 7.44 µM (active) in assay [5]. Also, in [7], the AC50 is 7.52 µM (active). In addition, the outcome in assay [8], in assay [13], in assay [15] and in assay [10] was inactive.

On to `c1ccc(C[n+]2cccc3ccccc32)cc1`, for which the AC50 was 8.25 µM (active) in [2], 11.8 µM (active) in assay [8] and 13 µM (active) in [5].

Turning to `CC(C)(C)c1csc(-c2cc3cc(OCc4ccccc4CC(=O)O)ccc3o2)n1`, in assay [11], the AC50 is 0.0125 µM (active). Also, the call in [16], in [14] and in [10] was inactive.

Consider `Clc1cc(Cl)c2c(c1)N=C1CCCCCN1C2`, for which the AC50 in assay [2] was 6.74 µM (active); in assay [8], 10.5 µM (active); in assay [9], 2.99 µM (active); in assay [5], 4.5 µM (active); in assay [7] it was 2.74 µM (active). Besides, the call in assay [4] was inactive.

In the case of `CCN(Cc1cccnc1)C(=O)c1cccc(Cl)c1[C@]1(C)C(=O)N(Cc2ccc(OC)cc2OC)c2ccc(Cl)cc21`, the AC50 in [11] was 9.32 µM (active); in assay [1], 15.9 µM (active); in [8], 11.1 µM (active); in assay [3] it was 6.41 µM (active); in [14] it was 3.69 µM (active); in assay [6], 2.53 µM (active). Besides, the AC50 in assay [10] was 1.49 µM (active). Further, the compound was called inactive in [9].

In the case of `CCCCOC(=O)c1ccc(O)cc1`, in assay [8], the compound was called inactive. In addition, the AC50 in assay [13] was 11.7 µM (active).
